HT1080 IDH1KD tx: HT-1080 IDH1 knockdown cell toxicity (counter line); AID 686971; HT-1080 IDH1 knockdown viability, ATP luminescence, 48 h; Potency, µM (doses to about 46.1 µM), for the others: top-dose activity, negative = toxicity, most hits filed as cytotoxic; 360,000 compounds, 2% hits;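 further: 0% = DMSO wells and -100% = cell-free medium wells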
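After a 2 h attachment period, IDH1KD HT-1080 cells took pin-transferred compound for 48 h at 37 °C; ATP-based luminescence after 10 min room-temperature reagent incubation reported viability.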
KB-3-1 cytotox: kills parental KB-3-1 adenocarcinoma cells; KB-3-1 viability, CellTiter-Glo ATP luminescence, 72 h; Potency, µM (series often up to 46.1 µM), actives largely listed as cytotoxic; 400,000 compounds, 1.4% hits; further: on the % scale 0 is the no-effect control and ±100 the full control effect; nearly all actives have a fitted effect of over 60% in size
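Parental KB-3-1 viability, qHTS format: 72 h compound exposure, 37 °C; CellTiter-Glo; media-only wells and DMSO plates as controls; concentration-effect fits on corrected data.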
KB-V1 cytotox: KB-V1 MDR subline cytotoxicity; KB-V1 MDR cells viability, CellTiter-Glo, 72 h; Potency, µM (series often up to 46.1 µM), most hits filed as cytotoxic; 400,000 compounds, 3.4% hits; AID 1347076; further: on the % scale 0 is the no-effect control and ±100 the full control effect; nearly all actives have a fitted effect of over 60% in size
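KB-V1, DMEM (no phenol red) + 10% FBS; cpd pin-transferred, titration series; 72 h, 37 degrees C; CellTiter-Glo, luminescence. Data normalized, curve-fit.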
SW480 rerep: induces DNA re-replication in SW480 colon adenocarcinoma cells | 340,000 compounds, 1.8% hits | SW480 DNA re-replication, Hoechst DNA content imaging, 48 h | Potency, µM (highest dose often 46.1 µM), inactives show at the top dose re-replication activation, hits mostly activators; further: % of control where 0% means no effect; nearly all actives have a fitted effect of over 55% in size
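DNA re-replication was detected as more nuclei of elevated Hoechst intensity after 48 hr exposure to compound (23 nL pinned per well of 250 cells).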
HT1080-NT tox: kills 2HG-producing HT-1080-NT fibrosarcoma cells | HT-1080-NT fibrosarcoma viability, CellTiter-Glo ATP luminescence, 48 h | Potency, µM (highest dose often 46.1 µM), without a hit: at the top dose activity, negative = less viability, most hits filed as cytotoxic | 360,000 compounds, 1.6% hits | AID 686970;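 further: NT is the 2HG producing partner of a matched IDH1 knockdown line; 0% = DMSO-treated cells and -100% = media-only wells without cells; nearly all actives have a fitted effect of over 55% in size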
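Fibrosarcoma NT cells, 750 per well in 5% FBS RPMI, were exposed to compound for 48 hours. Viability: CellTiter-Glo luminescence.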
MCF10A rereplic: induces DNA re-replication in MCF 10a normal breast cells; 350,000 compounds, 2.9% hits; MCF 10A DNA re-replication, Hoechst nuclear intensity, 48 h; Potency, µM (titrated, usually from 46.1 µM), for inactives: top-dose activity, positive = re-replication, hits mostly activators; further: % of control where 0% means no effect; nearly all actives have a fitted effect of over 50% in size
Numbers without * were called inactive; i = inactive; ? = inconclusive; nt = not tested or not shown; [ ] = another dose, or the depositor's remark. In the library only some 8% were active in any assay of this set; here they are far more common. The call rests on the fitted dose curve; in most records, active means well fitted curve in the direction sought with a large enough effect; inconclusive means small, poorly fitted or top-dose-only effect, or another doubt; inactive means no such curve, though single readings can be large; an effect the other way counts as inactive or inconclusive. Potency means the concentration at half of the fitted maximal effect.

SMILES	HT1080 IDH1KD tx	KB-3-1 cytotox	KB-V1 cytotox	SW480 rerep	HT1080-NT tox	MCF10A rereplic
OCCNc1nc(NCCC2=CCCCC2)nc(N2CCOCC2)n1	-13%	i	i	-1%	-1%	-3%
COc1ccc(Nc2c(-c3ccc(F)cc3)nc3nc(C)cc(C)n23)cc1	0%	i	?	nt	-14%	nt
NC(=O)c1ccnc2c(O)cccc12	nt	i	i	0%	nt	4%
Nc1c(N(CCC2=CCCCC2)C(=O)CCCOc2ccccc2)c(=O)[nH]c(=O)n1Cc1ccccc1	-1%	i	i	3%	-10%	16%
CS(=O)(=O)Nc1cccc(-c2ccc3nncn3c2)c1	10%	i	i	nt	?	nt
CCc1cc(Cn2nc(-c3ccccc3)cc2C(=O)NCC2CC2)on1	3%	i	i	-1%	0%	0.15µM*
O=C(C1=C[C@@H](C2CCCCC2)C[C@@H](OCCCCO)O1)N1CCN(Cc2ccc3c(c2)OCO3)CC1	4%	i	i	-22%[9.22 µM]	-14%	10%
Cc1ccc(-c2ccc(CN3C(CC(C)C)C(=O)N(Cc4cn(CCC5OCCO5)nn4)CCS3(=O)=O)cc2)cc1 (stereo not given)	18µM*	?	i	nt	18µM*	nt
O=C(Cc1ccccc1[N+](=O)[O-])NCC1(c2cccc3c2OCO3)OCCO1	10%	i	18µM*	1%	15%	-2%
c1ccc2c(NCC3CCCO3)nc(N3CCOCC3)nc2c1 (stereo not given)	15%	i	i	-2%	8%	-3%
COc1ccc(OC)c(S(=O)(=O)NCC(c2ccc(N(C)C)cc2)N2CCOCC2)c1 (stereo not given)	nt	i	i	nt	nt	nt
O=C(c1ccc(Cl)cc1)c1c[nH]c(C(=O)NNc2cccc(Cl)n2)c1	?	i	i	?	23µM*	?
Oc1ccc(N=Nc2ccc3c(c2)OCCO3)c(O)c1	?	i	i	-8%	-16%	-2%
COc1ccccc1C(=O)NC(CCSC)C(=O)NCC(c1cccs1)N(C)C (stereo not given)	4%	i	?	-3%	3%	-1%
CCOC(=O)/C=c1/s/c(=C/c2ccc3cc(OC)ccc3c2)c(=O)n1CC(=O)NCC1CCCO1 (stereo not given)	13%	?	i	3.7µM*	5%	?
CCC(CC)c1nc(C#N)c(NCc2ccccc2)o1	?	15µM*	?	?	?	?
O=C(CSc1c2c(nc3cc(Cl)ccc13)CCCC2)NCCN1CCOCC1	0%	i	i	?	-1%	?
CCc1ccc2[nH]c(=O)c(CN(CCN(CC)CC)C(=O)Nc3ccccc3OC)cc2c1	?	?	i	1%	16µM*	3%
CCOC(=O)c1cccc(NC(=O)CCc2c(C)nc3c4cccnc4nn3c2C)c1	nt	i	?	nt	nt	nt
Cc1ccccc1C(=O)Nc1ccc2nc3n(c(=O)c2c1)CCC3	13%	6.5µM*	?	-10%	12%	-2%
O=C(CSc1cccc[n+]1[O-])c1cc(Cl)ccc1Cl	2.3µM*	i	i	?	-25%	-3%
CC1c2cc3c(cc2CCN1C(=O)c1cccc(Cl)c1)OCCCO3 (stereo not given)	?	?	5.8µM*	-9%	21µM*	?
Cc1cc(C)n(-c2nnc(NCc3ccc(Cl)cc3)nn2)n1	-28%	i	i	12µM*	-15%	19%
Cc1nn(-c2ccccc2)c2c1N(CCCC(=O)NCc1ccc(Cl)cc1)C(=O)CS2	nt	i	i	nt	nt	nt
CN1CCc2c(C#N)c(N3CCCCC3)nc(NCc3ccccc3)c2C1	?	?	?	?	?	18µM*
SMILES	HT1080 IDH1KD tx	KB-3-1 cytotox	KB-V1 cytotox	SW480 rerep	HT1080-NT tox	MCF10A rereplic
COc1ccc(-c2cn[nH]c2-c2ccc(OCc3ccc([N+](=O)[O-])cc3)cc2O)cc1	-20%	?	3.7µM*	?	0%	5.8µM*
CCOC(=O)C1=C[C@@H](C(C)(C)C)N(S(=O)(=O)c2ccc(C)cc2)[C@H]1c1ccc(C)cc1	13µM*	i	i	nt	?	nt
CN(C)c1ccc(-c2cc(O)c3ncccc3c2)cc1	nt	i	i	?	nt	-17%
CN(C(=O)NCc1noc2ccccc12)c1cccc(Cl)c1	nt	i	i	nt	nt	nt
O=C(CSc1nc2ccc(N3CCOCC3)cc2c(=O)n1CCc1ccccc1)NCC1CCCO1 (stereo not given)	4%	i	i	29%	7%	23µM*
Cc1c(C(=O)N(Cc2ccco2)Cc2cccs2)oc2ccccc12	8%	i	16µM*	-5%	2%	?
NC(N)=N/N=C/c1ccc(OCc2ccc(Cl)cc2)cc1	?	i	21µM*	-3%	16µM*	1%
Cc1cc(N(C)C)cc(C)c1/C=C/c1cc[n+](C)c2ccccc12	nt	4.6µM*	i	nt	nt	nt
CCN(CC)CCNC(=O)C(C)c1nn(CC)c(=O)c2ccccc12 (stereo not given)	0%	i	i	-3%	13%	2%
COc1ccc(CN(C)CC(=O)Nc2cccc(S(N)(=O)=O)c2)c(OC)c1OC	1%	i	i	?	-5%	0%
Cc1cccc(-n2c(N)cc(=O)nc2SCC(=O)Nc2ccc(F)cc2)c1C	nt	?	i	nt	nt	nt
CCCCCCCc1ccc(-c2ccc(O)cc2)nc1	?	i	i	-3%	-14%	?
CCN(C[C@H]1N[C@@](Cc2ccccc2)(C(=O)OC)[C@H]2C(=O)N(Cc3ccccc3)C(=O)[C@@H]12)C(=O)C1CCCCC1	0%	i	i	?	0%	-19%
Cc1ccc2ccc(C(Nc3ccccc3)c3ccccc3)c(O)c2n1 (stereo not given)	?	4.1µM*	?	nt	-8%	nt
Cc1ccc(NC(=O)N2CC3CCCN3c3ccccc32)cc1Cl (stereo not given)	nt	i	i	nt	nt	nt
COc1ccc(CCNCc2ccc(OCc3ccccc3)cc2)cc1	18µM*	i	i	89%	?	?
CCCc1nnc(NC(=O)c2cccc(OC)c2)s1	20%	i	18µM*	-4%	5%	4%
CCOC(=O)c1cc2sccc2n1CCCN1C(=O)c2ccccc2C1=O	-6%	i	?	10%	-2%	21µM*
CCc1ccccc1NC(=O)Cn1cccc1C1=NC(c2ccccc2)CO1 (stereo not given)	16µM*	i	?	?	?	19%
COCCN(C(=O)COC(=O)CSc1ccc(Cl)cc1)c1c(N)n(Cc2ccccc2)c(=O)[nH]c1=O	-10%	i	i	-1%	0%	-3%
CCOc1ccccc1Nc1nnc(SCC(=O)Nc2nc(-c3ccc(OC)cc3)cs2)s1	9%	i	i	0%	-5%	0%
